High-throughput results as filed in PubChem.
IL-1B inflam inh – qHTS for Inhibitors of Inflammasome Signaling: IL-1-beta AlphaLISA Primary Screen | AID 743279, 2014 | THP-1 LPS/ATP IL-1B secretion, AlphaLISA, 16 h; hits give low values | activity change, % at 57.5 µM | 4.7% of 360,000 active; in the data active means activity change below about -50%; inconclusive means mostly about -30% to -49%
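Secreted IL-1B measured by AlphaLISA bead assay after 16 h compound exposure of THP-1 cells; compounds (final up to 57.5 uM) added 1 h before LPS (250 ng/mL) and ATP (1.25 mM) stimulation; lower signal means less secretion.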
DT40 TDP1 CPT – qHTS for Inhibitors of human tyrosyl-DNA phosphodiesterase 1 (TDP1): qHTS in cells in presence of CPT | chicken DT40 Tdp1-/-;hTDP1 cells + 20 nM CPT, ATP luminescence, 48 h | 12% of 420,000 active | Potency, µM (series often up to 46.2 µM), for inactives: at the highest dose activity change, negative = growth inhibition, usual class: inhibitors; further: potency means the concentration at half of the fitted maximal effect; nearly all actives have a fitted effect of over 55% in size
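Chicken DT40 Tdp1-/- cells complemented with human TDP1, 400 cells/well, exposed to compounds plus 20 nM camptothecin for at least 48 h at 37 C; viability read as ATP content by CellTiter-Glo luminescence.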
HT1080 IDH1KD tx – qHTS for induction of synthetic lethality in tumor cells producing 2HG: qHTS for the HT-1080-IDH1KD cell line; HT-1080 IDH1 knockdown viability, ATP luminescence, 48 h; Potency, µM (titrated, usually from 46.1 µM), without a hit: at the highest dose activity, negative = toxicity, usual class: cytotoxic; 2% of 360,000 active; AID 686971, 2013;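 further: potency means the concentration at half of the fitted maximal effect; 0% = DMSO wells and -100% = cell-free medium wells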
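% activity derives from luminescence (CellTiter-Glo), normalised to DMSO and no-cell wells. HT-1080-IDH1KD cells, 750/well, had 48 h compound exposure at 37 °C.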
HT1080-NT tox – qHTS for induction of synthetic lethality in tumor cells producing 2HG: qHTS for the HT-1080-NT fibrosarcoma cell line; HT-1080-NT fibrosarcoma viability, CellTiter-Glo ATP luminescence, 48 h; Potency, µM (top dose mostly 46.1 µM), for inactives: top-dose activity, negative = less viability, actives largely listed as cytotoxic; 1.6% of 360,000 active; AID 686970, 2013;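 further: NT is the 2HG producing partner of a matched IDH1 knockdown line; potency means the concentration at half of the fitted maximal effect; 0% = DMSO-treated cells and -100% = media-only wells without cells; nearly all actives have a fitted effect of over 55% in size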
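Toxicity toward the 2HG-producing NT line was scored as %Activity, normalised to DMSO and no-cell wells, from CellTiter-Glo luminescence after 48 hours' treatment.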
DT40 TDP1 no CPT – qHTS for Inhibitors of human tyrosyl-DNA phosphodiesterase 1 (TDP1): qHTS in cells in absence of CPT; 15% of 420,000 active; AID 686978, 2013; DT40 Tdp1-/- hTDP1 cells, no CPT, ATP luminescence, 48 h; Potency, µM (titrated, usually from 46.2 µM), for the others: at the highest dose activity change, negative = growth inhibition, hits mostly inhibitors; further: potency means the concentration at half of the fitted maximal effect; nearly all actives have a fitted effect of over 55% in size
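Growth kinetics read by CellTiter-Glo luminescence after ≥48 hr at 37 °C. Cells: DT40 Tdp1-/- stably carrying human TDP1, 400 per well, compound exposure in the absence of CPT (DMSO vehicle).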
Active calls of the source: *; ? = inconclusive; · = no result given; [ ] = another dose, or the depositor's remark. Compounds with a hit are over-represented: about 19% of the library has one in this group of screens. Unless noted, the call rests on the fitted dose curve; in most records, active means well fitted curve in the direction sought with a large enough effect; inconclusive means small, poorly fitted or top-dose-only effect, or another doubt; inactive means no such curve, though single readings can be large; an effect the other way counts as inactive or inconclusive. Unless noted, on the % scale 0 is the no-effect control and ±100 the full control effect.

SMILES | IL-1B inflam inh | DT40 TDP1 CPT | HT1080 IDH1KD tx | HT1080-NT tox | DT40 TDP1 no CPT
CN(C)C(C(=O)Nc1cc(Cl)cc(Cl)c1)c1ccccc1 (configuration not stated) | ? | -3.4% | -23.9% | -17.9% | ?
Cc1cc2nc(-c3cccc(NC(=O)COc4ccc(C(C)C)cc4)c3)oc2cc1C | · | 20.6µM* | · | · | 16.4µM*
CCOC(=O)C1=C(C)c2ccccc2N(C(=O)OC)C1(C)C(=O)OCC (configuration not stated) | -5.7 | 10.3µM* | -0.1% | 2.6% | 10.3µM*
CC(C)(C)C(=O)Nc1sc2c(c1C#N)CCC2 | 14.8 | -0.2% | 23.0% | 13.9% | 0.4%
CN(Cc1ccco1)C(=O)c1ccc(S(=O)(=O)N2CCCCCC2)cc1 | ? | -24.9% | 2.9% | 0.3% | -9.2%
NC(=O)c1ccsc1NC(=O)COC(=O)Cc1ccc(F)cc1 | 24.6 | -14.1% | -11.2% | -2.4% | ?
COc1cccc(NC(=O)CCc2c(C)nc3c4cccnc4nn3c2C)c1 | · | ? | · | · | 18.4µM*
CCCc1ccc2oc(C(=O)NCCCN3CCOCC3)c(C)c2c1 | -19.6 | ? | ? | ? | ?
CCOC(=O)c1ccc(CSC(=N)N)o1 | -11.5 | 29.1µM* | ? | ? | ?
CCOc1cc(N2CCOCC2)c(OCC)cc1NC(=O)CC12CC3CC(CC(C3)C1)C2 | -9.6 | 13µM* | -27.4% | -24.2% | 18.4µM*
CSc1ncc(Cl)c(C(=O)Nc2ccc(C)c(C)c2)n1 | 17.6 | -7.1% | -7.5% | -9.8% | -6.6%
CCOc1ccc(NCc2cc3cc(OC)ccc3[nH]c2=O)cc1 | 44.6 | 5.8µM* | -2.3% | -0.7% | 20.6µM*
Cc1cccc2c(=O)cc(C(F)(F)F)[nH]c12 | 20.8 | ? | ? | ? | ?
Cn1c(=O)c(Cc2ccccc2)c(O)c2ccccc21 | -8.5 | ? | -12.8% | -0.3%[9.24 µM] | -14.7%
Cc1ccc(NS(=O)(=O)c2ccc3[nH]c4c(c3c2)CCCCCC4)cc1C | · | ? | · | · | 16.4µM*
CCOC(=O)C1CCCN(C(=O)c2ccc(CS(=O)(=O)c3ccc(C)cc3)o2)C1 (configuration not stated) | -9.3 | -7.8% | -0.8% | 14.7% | -16.7%
COc1ccc2[nH]c3c(=O)n(CCCCC(=O)NCCC(C)C)c(=S)[nH]c3c2c1 | -4.8 | 14.6µM* | 3.1% | 5.3% | 20.6µM*
CC1(Cc2ccc(F)cc2)C(=O)Nc2c(Cl)ccc(Cl)c21 (configuration not stated) | -58.9* | ? | ? | ? | ?
CC(=O)N1CCCc2cc(S(=O)(=O)N(C)CC(=O)Nc3ccc(C(C)C)cc3)ccc21 | · | 18.4µM* | · | · | 23.1µM*
CCN(CC)S(=O)(=O)c1ccc(N2CCCC2)c(NS(=O)(=O)c2ccccc2)c1 | 14.7 | 23.1µM* | -2.7% | -0.2% | ?
CC(=O)Nc1ccc(NC(=O)CSc2nnnn2-c2ccc(F)cc2)cc1 | -17.4 | -19.5% | -0.2% | -1.9% | ?
COc1ccccc1CN1CC(C(=O)NCc2cc(C(C)C)no2)CCC1=O (configuration not stated) | 0.1 | -17.7% | 12.9% | 23.3% | 29.7%
Cc1cc(CNC(=O)COc2ccccc2)c2ccccc2n1 | 52.6 | -24.9% | -17.3% | -1.5% | ?
COc1cc(NS(=O)(=O)c2ccc(N/C=C\C(=O)c3ccc(OC)c(OC)c3)cc2)nc(OC)n1 | 13.9 | ? | ? | -6.5% | ?
Nc1ccc(-c2cnc(N)c(C(=O)c3cccnc3)n2)cn1 | -91.2* | 1.84µM* | -3.3% | -8.4% | 3.66µM*
SMILES | IL-1B inflam inh | DT40 TDP1 CPT | HT1080 IDH1KD tx | HT1080-NT tox | DT40 TDP1 no CPT
CCOC(=O)c1c(C)sc2c1N(C(=O)CN(CC)CC)c1ccccc1S2 | -10.8 | ? | -2.6% | -3.5% | 20.6µM*
CC1CCN(Cc2c(C(=O)N/N=C/c3ccc(C(C)(C)C)cc3)nnn2-c2nonc2N)CC1 | 42.8 | 13µM* | -13.9% | ? | 13µM*
O=C(CC(=O)c1c(F)cccc1Cl)c1ccccc1O | 6.8 | ? | ? | ? | 11.6µM*
O=[N+]([O-])c1ccc(F)c(CN2CCN(c3ncc(Cc4ccccc4)cn3)CC2)c1 | 32.4 | ? | -23.8% | -27.8% | 20.6µM*
O=C(NC(Cc1ccccc1)c1nc2ccccc2[nH]1)c1cccc([N+](=O)[O-])c1 (configuration not stated) | -15.5 | 20.6µM* | -15.4% | -7.6% | ?
COc1ccc(C(=O)NNC(=O)CN2CCN(c3nc(-c4ccccc4)cs3)CC2)cc1 | 0.0 | ? | -10.9% | -14.5% | 6.1%
c1ccc(SSc2ccccn2)nc1 | -90.9* | 2.91µM* | ? | ? | 4.61µM*
CCOc1ccc(/C=N/NS(=O)(=O)c2ccc(C)cc2)cc1OC | -0.1 | -12.8% | -13.1% | -0.2% | -15.0%
O=C(Nc1cc(-c2ccccc2)nn1-c1c(Cl)cccc1Cl)c1ccc(F)cc1 | -25.1 | 20.6µM* | -24.1% | -21.6% | 18.4µM*
Cc1ccc(-c2cnc(C3CC3)o2)cc1S(=O)(=O)Nc1ccc(F)cc1Cl | · | ? | · | · | 25.9µM*
O=C(O)Cc1csc(-c2cccc(F)c2)n1 | 16.0 | 10.9% | 23.4% | 12.9% | 21.0%
O=c1c2sc(-c3ccccc3)cc2nc2n1CCCCC2 | · | -20.9% | -3.5% | -0.2% | 11.6µM*
Cc1nc(C(C)NC(=O)c2cc(COc3ccc(F)c(F)c3)on2)cs1 (configuration not stated) | -7.7 | ? | -2.6% | 4.8% | ?
COc1ccc(-c2cc(C(=O)Nc3cc(Br)ccc3O)no2)cc1 | -15.3 | ? | 16.3% | 19.5% | ?
CSc1ccc(C2c3c(-c4ccccc4O)n[nH]c3C(=O)N2Cc2ccncc2)cc1 (configuration not stated) | · | 23.1µM* | · | · | 18.4µM*
COC(=O)c1c(C)oc2c1cc(NS(=O)(=O)c1c(C)cc(C)cc1C)c1ccccc12 | · | 11.6µM* | · | · | 20.6µM*
CC(SC1=NCCN1S(C)(=O)=O)c1ccccc1 (configuration not stated) | -6.9 | -10.5% | 0.6% | -0.8% | -13.1%
Cc1ccccc1Nc1ncnc(N)n1 | -11.4 | 2.0% | -6.8% | 0.8% | -2.4%
